Test results from PubChem BioAssay (Tox21).
Results filed as inconclusive are left out. A call without a number means that no potency is given here. Values without a mark were called inactive. Active and inactive are the calls of the source. The call rests on the fitted dose curve; in most records, active means well fitted cell-killing curve with a large enough effect in the repeat runs; inconclusive means weak or mixed curves, or effect the other way; inactive means flat fitted curve, though single readings scatter.

Experiment: qHTS assay to identify small molecule agonists of the constitutive androstane receptor (CAR) signaling pathway - cell viability counter screen (AID 1224836); further: nearly all actives have a fitted effect of over 45% in size
Conditions: HepG2-CYP2B6-hCAR viability, CellTiter-Fluor, 23 h, PK11195 added to every well; series mostly up to 92.4 µM
Text: U.S. Tox21 Program National Center for Advancing Translational Sciences [NCATS] NIH Chemical Genomics Center [NCGC] U.S. Environmental Protection Agency [EPA] National Institutes of Environmental Health Sciences [NIEHS] National Toxicology Program [NTP] U.S. Food and Drug Administration [FDA] Tox21 Assay Overview: The constitutive androstane receptor (CAR) is a nuclear receptor which regulates multiple drug metabolizing enzymes (DMEs) and transporters. Activating CAR will generally increase the transcription and subsequent translation of CYP2B6 and CYP3A4. These two DMEs represent about 50% of the drug metabolizing potential in the body. […] Recently, there have also been studies performed indicating CARs role in energy metabolism and cancer therapy. Therefore, inducing CARs activity could have a potential effect on diabetes and cancer. Identifying environmental toxins and compounds which modulate CAR, through the use of the Tox21 10K compound collection, will be an important step in determining the toxicity and potential therapeutic effects these factors will have on the human body. To differentiate true CAR agonists from cytotoxic substances, the assay is multiplexed with a cell viability assay.
Tox21 Assay Protocol Summary: A double-stable (hCAR and CYP2B6-2.2kb) transfected cell line, derived from human hepatoma (HepG2) cells, was utilized for the duration of the quantitative high-throughput screens. The HepG2-CYP2B6-hCAR cells were dispensed at 2500 cells/4 uL/well in 1536-well white solid bottom plates using a Multidrop Combi. After the assay plates were incubated at 37 C/5% CO2 for 4 hrs, 23 nL of compounds at 15 concentrations (from 5-48 columns) or positive control (from 1 to 4 columns) were transferred to the assay plates using a Pintool station. One uL of PK11195 (final concentration = 0.75 uM) was added, using a Flying Reagent Dispenser, inside each well. After a 23 hr incubation period at 37 C/5% CO2, 1 uL of CellTiter-Fluor reagent was added into each well of the assay plates using a Flying Reagent Dispenser. The fluorescence intensity in the plates was then measured using a ViewLux plate reader.
Potency means the concentration at half of the fitted maximal effect.

Row | SMILES | Potency | viability change, negative = cytotoxic
1 | O=C1OC(=O)c2cccc3cccc1c23 | inactive | 
2 | CCCCCCCCCCCC(=O)N(CC)CC | inactive | 
3 | CN(C)CCCN1c2ccccc2CCc2ccccc21 | 30.6 µM (active) | 
4 | Cc1ccc2ccc3cccc4ccc1c2c34 | inactive | 
5 | CC(C)=CCCC(C)O (stereo not given) | inactive | 
6 | CC(C)N=C(N)/N=C(\N)Nc1ccc(Cl)cc1 | inactive | 
7 | CSc1ccc2c(c1)N(CCC1CCCCN1C)c1ccccc1S2 (stereo not given) | 48.4 µM (active) | 
8 | CC1(C)C(=O)N(Br)C(=O)N1Br | inactive | 
9 | Clc1cccnc1 | inactive | 
10 | CC1CCCCN1CCCOC(=O)c1ccc(OC2CCCCC2)cc1 (stereo not given) | inactive | 
11 | C1CC(COCC2CO2)CCC1COCC1CO1 (stereo not given) | inactive | 
12 | Cc1cccc(C)c1NC(=O)CN1CCN(CCCC(c2ccc(F)cc2)c2ccc(F)cc2)CC1 | 23.7 µM (active) | 
13 | COC(=O)CC#N | inactive | 
14 | CCCCNc1c(C(=O)OCC)c(C)nc2c1cnn2CC | inactive | 
15 | O=S(=O)(O)c1cc(S(=O)(=O)O)c2ccc3c(S(=O)(=O)O)cc(S(=O)(=O)O)c4ccc1c2c43 |  | 3.39% [at 19 µM]
16 | CCCSS/C(CCO)=C(\C)N(C=O)Cc1cnc(C)nc1N | inactive | 
17 | CCOC(OCC)C(=O)c1ccccc1 | inactive | 
18 | O=C1c2c(O)ccc([N+](=O)[O-])c2C(=O)c2c([N+](=O)[O-])ccc(O)c21 | 24.1 µM (active) | 
19 | C=CC(=O)OCCOCC(CC)(COCCOC(=O)C=C)COCCOC(=O)C=C | 71.4 µM (active) | 
20 | CCc1cccc(C)c1 | inactive | 

Row | SMILES | Potency | viability change, negative = cytotoxic
21 | CN1[C@@H]2CC[C@H]1CC(OC(=O)C(CO)c1ccccc1)C2 (stereo not given in full) | inactive | 
22 | CCCCCCCCCCCCOC(=O)c1cc(O)c(O)c(O)c1 | 68.3 µM (active) | 
23 | O=C1NCCN1CCN1CCC(c2cn(-c3ccc(F)cc3)c3ccc(Cl)cc23)CC1 | 11.9 µM (active) | 
24 | OCCCc1cccnc1 | inactive | 
25 | NC(=O)C(=O)N/N=C/c1ccc([N+](=O)[O-])o1 | inactive | 
26 | C=CC(=O)OCCN(CC)CC | inactive | 
27 | CC(C)(C)CC(C)(C)c1ccccc1O | inactive | 
28 | CCCCCCCC(OC)OC | inactive | 
29 | CO[C@H]1C=CO[C@@]2(C)Oc3c(C)c(O)c4c(O)c(cc(O)c4c3C2=O)NC(=O)/C(C)=C\C=C/[C@H](C)[C@H](O)[C@@H](C)[C@@H](O)[C@@H](C)[C@H](OC(C)=O)[C@@H]1C | 61.6 µM (active) | 
30 | CC(C)(C)c1cc(CCC(=O)NCCCCCCNC(=O)CCc2cc(C(C)(C)C)c(O)c(C(C)(C)C)c2)cc(C(C)(C)C)c1O | inactive | 
31 | CCCCCCCCCCCCCOP(=O)(O)O | inactive | 
32 | CC(=O)C=O | inactive | 
33 | C[Si](C)O[Si](C)C | inactive | 
34 | C#CC(O)CCC (stereo not given) | inactive | 
35 | CCCCCCCCCC(=O)N(C)C | inactive | 
36 | CCCCCCCCCCCCCCCCCO |  | 0.185% [at 19 µM]
37 | Brc1ccccc1-c1ccccc1 | inactive | 
38 | Cc1cccc(Br)c1 | inactive | 
39 | C=C/C=C/C=C/CCCCC |  | -0.14% [at 19 µM]
40 | CCCCCCCC/C=C/CCCOC(C)=O | inactive | 
